Measured values: the supplement of paper PMC10849652
Targets with a hit are over-represented here; the source holds about 7,900 in all. About 0.6% of all pairs of compound and target were hits. Values without a mark were called inactive.

Key:
Assay in all cases: log2 fold change, soluble protein after heating vs DMSO (PISA); higher = thermal stabilisation; K562 cells, 10 uM, 30 min; active = over 0.2 and 3.5 SD of the protein, either way, in both replicates (recomputed)
[1] = compound: CC[C@@H]1C(=O)N(C)c2cnc(Nc3ccc(C(=O)NC4CCN(C)CC4)cc3OC)nc2N1C1CCCC1
Outline: (§1)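 Quantification of soluble protein used TMTpro 16plex LC-MS/MS, with channel sums equalised. Samples were the supernatant after 21,000xg for 90 min of pooled aliquots from K562 cells (2×10^6 cells/mL) treated with 10 μM compound for 30 min, heated for 3 min over 48°C-58°C, and extracted in PBS with 0.5% NP-40 at 4°C. Values, from duplicates, describe thermal stability against control samples on a log2 fold-change scale.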

[2] = compound: CC[C@@H]1C(=O)N(C)c2cnc(Nc3ccc(C(=O)N[C@H]4CC[C@H](N5CCN(CC6CC6)CC5)CC4)cc3OC)nc2N1C(C)C [volasertib]
Outline: as §1

[3] = compound: CC[C@H](C)N1C=C(C2=C(C=C(C=C21)C3=CN=C(C=C3)N4CCNCC4)C(=O)NCC5=C(C=C(NC5=O)C)C)C
Outline: as §1

[4] = compound: CC[C@H](C)[C@@H](C(=O)N[C@@H]([C@@H](C)O)C(=O)N[C@@H](CC(C)C)C(=O)[C@]1(CO1)C)NC(=O)[C@H]([C@@H](C)CC)N(C)C(=O)C [epoxomicin]
Outline: as §1

[5] = compound: CCn1c(C(=O)N(C2CC2)C2CC2)cc2c3c(ncn3C)c(Nc3cc(C)n(C)n3)nc21
Outline: as §1

[6] = compound: CCn1cc(-c2ccnc3[nH]c(-c4cccc(CN(C)C)c4)cc23)c(-c2ccc(NC(=O)N(C)C)cc2)n1
Outline: as §1

[7] = compound: CN(C)CC(=O)Nc1ccc2[nH]c(=O)c3ccccc3c2c1
Outline: as §1

[8] = compound: CN(CCOC1=CC=C(C=C1)C[C@H]2C(=O)NC(=O)S2)C3=CC=CC=N3 (racemic) [rosiglitazone]
Outline: as §1

[9] = compound: CN1C2=C(C3=C1C(=O)N(N=C3)CC4=CC(=CC=C4)N)SC(=C2)S(=O)C
Outline: as §1

[10] = compound: CN1CCC(CNc2ccc3ncc(-c4cccc(OC(F)(F)F)c4)n3n2)CC1
Outline: as §1

Sequence of UniProt Q8TC07 (Q8TC07 whole entry, looked up): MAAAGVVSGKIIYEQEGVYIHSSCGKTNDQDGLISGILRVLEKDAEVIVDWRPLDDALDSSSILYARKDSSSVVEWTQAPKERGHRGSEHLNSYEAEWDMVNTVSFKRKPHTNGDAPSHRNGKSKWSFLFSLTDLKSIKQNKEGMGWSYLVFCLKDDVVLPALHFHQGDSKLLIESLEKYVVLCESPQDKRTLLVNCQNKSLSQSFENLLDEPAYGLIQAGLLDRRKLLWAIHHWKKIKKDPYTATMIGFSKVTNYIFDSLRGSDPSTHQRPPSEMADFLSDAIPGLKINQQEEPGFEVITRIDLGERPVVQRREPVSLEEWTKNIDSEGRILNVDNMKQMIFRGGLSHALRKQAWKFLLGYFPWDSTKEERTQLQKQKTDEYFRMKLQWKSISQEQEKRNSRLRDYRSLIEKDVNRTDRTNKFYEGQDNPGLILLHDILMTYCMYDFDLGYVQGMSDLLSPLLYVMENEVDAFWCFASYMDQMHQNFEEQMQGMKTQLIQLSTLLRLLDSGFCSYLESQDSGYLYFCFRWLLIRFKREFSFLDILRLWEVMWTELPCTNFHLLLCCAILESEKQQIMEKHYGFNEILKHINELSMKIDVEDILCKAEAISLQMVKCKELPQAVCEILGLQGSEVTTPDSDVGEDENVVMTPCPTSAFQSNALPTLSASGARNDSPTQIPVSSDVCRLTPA
Sequence of UniProt Q92844 (Q92844 whole entry, looked up): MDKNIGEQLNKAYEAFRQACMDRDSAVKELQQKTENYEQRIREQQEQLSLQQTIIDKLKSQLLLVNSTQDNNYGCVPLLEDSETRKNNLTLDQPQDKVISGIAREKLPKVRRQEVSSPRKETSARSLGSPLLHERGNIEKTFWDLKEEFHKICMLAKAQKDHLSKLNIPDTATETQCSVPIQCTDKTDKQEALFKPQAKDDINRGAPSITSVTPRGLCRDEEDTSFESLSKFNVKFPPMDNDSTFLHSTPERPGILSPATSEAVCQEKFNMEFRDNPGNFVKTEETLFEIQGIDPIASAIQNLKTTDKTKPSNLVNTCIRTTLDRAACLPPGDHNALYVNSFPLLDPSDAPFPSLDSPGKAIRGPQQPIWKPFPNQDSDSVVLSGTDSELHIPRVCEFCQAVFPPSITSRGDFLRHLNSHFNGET
Sequence of UniProt Q16629 (Q16629 whole entry, looked up): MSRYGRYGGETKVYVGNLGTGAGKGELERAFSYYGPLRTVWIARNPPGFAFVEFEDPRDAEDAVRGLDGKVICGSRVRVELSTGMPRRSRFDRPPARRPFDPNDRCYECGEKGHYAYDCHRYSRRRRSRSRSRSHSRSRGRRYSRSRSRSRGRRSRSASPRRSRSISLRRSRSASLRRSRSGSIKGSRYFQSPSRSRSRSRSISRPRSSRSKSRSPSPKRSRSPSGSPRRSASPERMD
Sequence of UniProt Q9BW92 (Q9BW92 whole entry, looked up): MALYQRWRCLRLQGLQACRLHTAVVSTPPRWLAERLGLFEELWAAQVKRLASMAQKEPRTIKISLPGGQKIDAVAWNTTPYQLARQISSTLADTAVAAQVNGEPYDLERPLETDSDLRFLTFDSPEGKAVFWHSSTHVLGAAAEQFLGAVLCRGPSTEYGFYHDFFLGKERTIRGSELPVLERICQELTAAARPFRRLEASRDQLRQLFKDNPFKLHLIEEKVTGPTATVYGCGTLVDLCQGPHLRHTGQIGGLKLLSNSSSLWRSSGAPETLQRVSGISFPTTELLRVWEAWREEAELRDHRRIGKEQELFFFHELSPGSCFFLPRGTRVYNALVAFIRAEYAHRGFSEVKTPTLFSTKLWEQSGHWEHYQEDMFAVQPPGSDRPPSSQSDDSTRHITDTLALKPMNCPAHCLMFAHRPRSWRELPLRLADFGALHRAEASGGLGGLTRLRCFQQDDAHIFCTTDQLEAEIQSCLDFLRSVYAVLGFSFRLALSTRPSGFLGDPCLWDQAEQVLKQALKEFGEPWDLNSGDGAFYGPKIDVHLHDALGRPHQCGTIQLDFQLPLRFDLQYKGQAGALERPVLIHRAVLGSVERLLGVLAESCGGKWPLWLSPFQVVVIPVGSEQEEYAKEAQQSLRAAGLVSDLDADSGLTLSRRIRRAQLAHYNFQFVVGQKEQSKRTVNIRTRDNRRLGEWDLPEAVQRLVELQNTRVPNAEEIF
Sequence of UniProt Q15582 (Q15582 whole entry, looked up): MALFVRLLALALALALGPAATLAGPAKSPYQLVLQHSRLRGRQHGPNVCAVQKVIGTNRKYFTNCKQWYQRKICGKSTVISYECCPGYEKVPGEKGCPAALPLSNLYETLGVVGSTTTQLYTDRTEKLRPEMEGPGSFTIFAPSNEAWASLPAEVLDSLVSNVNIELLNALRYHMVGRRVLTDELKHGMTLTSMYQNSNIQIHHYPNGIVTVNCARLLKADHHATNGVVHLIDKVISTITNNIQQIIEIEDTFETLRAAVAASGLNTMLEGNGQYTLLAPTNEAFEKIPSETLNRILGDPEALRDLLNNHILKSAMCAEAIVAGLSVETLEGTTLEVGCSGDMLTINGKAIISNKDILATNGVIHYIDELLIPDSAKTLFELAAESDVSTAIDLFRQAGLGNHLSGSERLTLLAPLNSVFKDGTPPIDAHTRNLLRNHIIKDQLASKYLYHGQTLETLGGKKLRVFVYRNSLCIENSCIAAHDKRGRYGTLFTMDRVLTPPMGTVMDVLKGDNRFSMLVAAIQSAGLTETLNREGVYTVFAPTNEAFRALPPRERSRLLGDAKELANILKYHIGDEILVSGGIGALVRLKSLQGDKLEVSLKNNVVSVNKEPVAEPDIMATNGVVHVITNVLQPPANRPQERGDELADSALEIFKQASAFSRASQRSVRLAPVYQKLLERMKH
Sequence of UniProt Q9UP52 (Q9UP52 whole entry, looked up): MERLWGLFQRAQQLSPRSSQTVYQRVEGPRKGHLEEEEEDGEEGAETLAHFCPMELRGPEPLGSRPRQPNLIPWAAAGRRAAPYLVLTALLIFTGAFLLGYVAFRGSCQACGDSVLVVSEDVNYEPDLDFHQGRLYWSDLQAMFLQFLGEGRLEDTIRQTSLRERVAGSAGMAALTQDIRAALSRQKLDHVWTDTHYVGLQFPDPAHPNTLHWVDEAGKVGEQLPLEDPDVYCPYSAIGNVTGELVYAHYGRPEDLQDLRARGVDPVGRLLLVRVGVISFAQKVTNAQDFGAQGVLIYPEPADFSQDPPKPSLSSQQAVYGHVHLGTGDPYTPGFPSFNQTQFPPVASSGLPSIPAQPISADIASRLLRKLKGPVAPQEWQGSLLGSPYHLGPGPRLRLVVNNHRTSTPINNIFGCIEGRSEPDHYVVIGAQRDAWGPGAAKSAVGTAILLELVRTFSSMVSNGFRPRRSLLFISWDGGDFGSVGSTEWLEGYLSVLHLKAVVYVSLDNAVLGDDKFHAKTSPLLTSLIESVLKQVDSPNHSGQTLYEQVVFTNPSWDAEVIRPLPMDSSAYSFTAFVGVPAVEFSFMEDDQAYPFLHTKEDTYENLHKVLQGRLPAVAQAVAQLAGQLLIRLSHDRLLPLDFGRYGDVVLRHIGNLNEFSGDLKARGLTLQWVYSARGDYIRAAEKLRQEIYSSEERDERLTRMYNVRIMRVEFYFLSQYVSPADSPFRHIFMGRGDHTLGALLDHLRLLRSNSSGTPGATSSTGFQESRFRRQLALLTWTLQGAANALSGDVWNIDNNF
Sequence of UniProt Q86VD7 (Q86VD7 whole entry, looked up): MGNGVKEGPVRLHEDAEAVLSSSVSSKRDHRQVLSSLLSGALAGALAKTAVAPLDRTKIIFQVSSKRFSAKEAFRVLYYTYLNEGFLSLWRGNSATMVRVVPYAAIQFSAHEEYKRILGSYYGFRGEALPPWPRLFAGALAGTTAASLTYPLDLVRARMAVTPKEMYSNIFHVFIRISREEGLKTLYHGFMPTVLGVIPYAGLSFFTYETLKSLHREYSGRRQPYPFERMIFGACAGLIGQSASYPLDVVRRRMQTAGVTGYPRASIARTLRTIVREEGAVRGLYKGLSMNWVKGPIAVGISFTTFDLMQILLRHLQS
Sequence of UniProt Q13043 (Q13043 whole entry, looked up): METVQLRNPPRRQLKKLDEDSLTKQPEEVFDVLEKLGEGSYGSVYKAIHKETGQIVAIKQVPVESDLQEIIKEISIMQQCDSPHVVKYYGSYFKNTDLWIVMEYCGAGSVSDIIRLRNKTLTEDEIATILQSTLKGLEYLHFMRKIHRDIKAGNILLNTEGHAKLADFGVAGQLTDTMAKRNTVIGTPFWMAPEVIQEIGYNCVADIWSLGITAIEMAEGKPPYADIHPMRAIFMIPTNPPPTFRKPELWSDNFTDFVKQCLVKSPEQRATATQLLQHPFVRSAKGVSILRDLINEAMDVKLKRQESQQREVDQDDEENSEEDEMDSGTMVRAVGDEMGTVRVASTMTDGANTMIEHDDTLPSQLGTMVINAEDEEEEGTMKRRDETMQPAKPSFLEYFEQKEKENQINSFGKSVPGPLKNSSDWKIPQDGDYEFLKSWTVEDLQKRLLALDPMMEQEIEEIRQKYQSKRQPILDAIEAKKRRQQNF
Sequence of UniProt Q9UNL2 (Q9UNL2 whole entry, looked up): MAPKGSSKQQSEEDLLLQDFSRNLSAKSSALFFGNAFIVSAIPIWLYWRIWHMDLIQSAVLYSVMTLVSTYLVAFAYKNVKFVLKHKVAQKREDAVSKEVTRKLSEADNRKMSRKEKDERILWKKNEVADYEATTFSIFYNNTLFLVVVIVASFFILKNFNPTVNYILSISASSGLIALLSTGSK
Sequence of UniProt Q15527 (Q15527 whole entry, looked up): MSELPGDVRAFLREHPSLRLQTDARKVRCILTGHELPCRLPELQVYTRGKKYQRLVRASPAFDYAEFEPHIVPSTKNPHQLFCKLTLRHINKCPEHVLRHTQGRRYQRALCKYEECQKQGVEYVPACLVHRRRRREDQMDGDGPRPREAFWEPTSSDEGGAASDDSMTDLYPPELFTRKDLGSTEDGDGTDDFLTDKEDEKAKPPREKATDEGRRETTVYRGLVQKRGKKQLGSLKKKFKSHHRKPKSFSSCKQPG

Row | Target | log2 fold change [1] | log2 fold change [2] | log2 fold change [3] | log2 fold change [4] | log2 fold change [5] | log2 fold change [6] | log2 fold change [7] | log2 fold change [8] | log2 fold change [9] | log2 fold change [10]
1 | SURF2 (UniProt Q15527) | -0.002 | -0.046 | 0.014 | 0.04 | -0.008 | -0.078 | 0.037 | 0 | -0.043 | 0.024
2 | STAT5B (UniProt P51692) | -0.221 | -0.333 | 0.36 | 0.004 | -0.037 | 0.052 | 0.105 | -0.003 | -0.063 | -0.045
3 | STK11IP (UniProt Q8N1F8) | -0.224 | -0.517 (active) | 0.103 | 0.069 | -0.051 | -0.006 | 0.025 | 0.011 | 0.026 | -0.233
4 | SLC6A6 (UniProt P31641) | -0.011 | 0.01 | 0 | 0.135 | 0.024 | -0.053 | -0.012 | -0.011 | -0.02 | 0.084
5 | TARBP1 (UniProt Q13395) | -0.022 | -0.337 (active) | -0.107 | 0.121 | 0.018 | 0.077 | -0.012 | 0.013 | 0.001 | -0.027
6 | SP1 (UniProt P08047) | 0.047 | 0.102 | 0 | -0.032 | 0.007 | -0.003 | -0.042 | -0.005 | 0.006 | -0.063
7 | SSX2 (UniProt Q16385) | -0.046 | -0.102 | 0.071 | 0.131 | 0.007 | -0.036 | 0.007 | 0.045 | -0.06 | 0.021
8 | THADA (UniProt Q6YHU6) | -0.003 | -0.017 | 0.011 | -0.007 | 0 | 0.057 | 0.051 | 0.076 | -0.019 | -0.146
9 | SSR3 isoform 2 (UniProt Q9UNL2) | 0.05 | 0.059 | -0.075 | -0.054 | 0.062 | -0.069 | 0.087 | -0.002 | 0.056 | 0.195
10 | SRPRB (UniProt Q9Y5M8) | -0.141 | -0.048 | 0.031 | 0.1 | -0.046 | -0.134 | 0.042 | 0.002 | -0.05 | 0.051
11 | TFR2 (UniProt Q9UP52) | -0.483 (active) | -0.382 (active) | -0.045 | 0.01 | 0.037 | 0.038 | -0.035 | -0.007 | -0.003 | -0.22
12 | TARS2 (UniProt Q9BW92) | -0.017 | -0.128 | 0.012 | 0.02 | 0.009 | -0.002 | -0.019 | 0.018 | -0.055 | -0.069
13 | TAOK1 (UniProt Q7L7X3) | 0.03 | -0.019 | 0.029 | -0.02 | -0.008 | -0.024 | 0 | 0.032 | 0.017 | -0.262 (active)
14 | TANK (UniProt Q92844) | 0.057 | -0.105 | -0.064 | -0.021 | -0.074 | 0.074 | -0.012 | -0.012 | -0.117 | -0.072
15 | SLC25A42 (UniProt Q86VD7) | -0.025 | 0.039 | -0.028 | 0 | 0.019 | 0.002 | -0.021 | 0.025 | 0.022 | 0.022
16 | TGFBI (UniProt Q15582) | -0.089 | -0.211 | -0.044 | -0.33 | -0.026 | 0.068 | -0.128 | 0.118 | 0.171 | -0.142
17 | TBC1D23 (UniProt Q9NUY8) | -0.228 | -0.261 | 0.008 | 0.049 | -0.05 | -0.069 | 0.025 | 0.042 | 0.043 | -0.651 (active)
18 | TBC1D15 isoform 3 (UniProt Q8TC07) | -0.221 | -0.485 (active) | 0.04 | 0.004 | -0.081 | -0.024 | 0.031 | 0.05 | 0.018 | -0.241 (active)
19 | TATDN2 (UniProt Q93075) | 0.071 | -0.008 | 0.104 | -0.096 | 0.044 | -0.071 | -0.098 | 0.082 | 0.046 | -0.076
20 | TLK1 (UniProt Q9UKI8) | 0.017 | -0.088 | 0.02 | -0.018 | 0.01 | -0.054 | 0.033 | 0.026 | -0.086 | -0.037
21 | STK4 (UniProt Q13043) | 0.024 | 0.006 | 0.014 | 0.033 | -0.029 | -0.041 | 0.013 | 0.03 | 0.004 | -0.061
22 | STK39 (UniProt Q9UEW8) | -0.062 | -0.139 | 0.023 | 0.054 | -0.055 | -0.036 | -0.011 | 0.049 | 0.005 | -0.25 (active)
23 | TAX1BP1 (UniProt Q86VP1) | -0.144 | -0.298 (active) | -0.081 | -0.027 | 0.055 | -0.067 | 0 | -0.011 | -0.001 | 0.003
24 | SPECC1 (UniProt Q5M775) | 0.109 | 0.052 | -0.013 | -0.101 | 0.037 | 0.004 | -0.111 | 0.023 | 0.07 | -0.012
25 | TBCD (UniProt Q9BTW9) | -0.061 | -0.315 (active) | 0.074 | -0.012 | 0.028 | -0.002 | 0.033 | 0.016 | -0.044 | -0.094
26 | SRC isoform 2 (UniProt P12931) | 0.079 | -0.03 | 0.108 | -0.16 | -0.101 | -0.066 | -0.032 | 0.029 | -0.002 | -0.149
27 | SUPT16H (UniProt Q9Y5B9) | -0.426 | -0.363 | 0.095 | 0.085 | -0.108 | -0.089 | 0.285 | 0.073 | -0.02 | -0.198
28 | STXBP2 isoform 3 (UniProt Q15833) | -0.015 | -0.217 | 0.138 | -0.006 | -0.083 | -0.025 | 0.02 | 0.096 | 0.116 | -0.072
29 | SRSF7 (UniProt Q16629) | 0.18 | 0.215 | -0.039 | -0.171 | 0.03 | 0.181 | -0.085 | -0.172 | 0.218 | 0.175
